These results are taken from PubChem BioAssay (Tox21).

Results filed as inconclusive are left out. Entries that show only a call come without a potency. A number with no mark means an inactive call. Active and inactive are the calls of the source. Unless noted, the call rests on the fitted dose curve.

The first test is described as follows: qHTS assay to identify small molecule agonists of the hypoxia (HIF-1) signaling pathway (AID 1224846; active means well fitted activation curve with a large enough effect in the signal ratio in the repeat runs, not every such curve was filed as active; the % refers to the signal ratio). As to conditions: HRE-bla ME-180 cells, beta-lactamase ratio, 17 h; series mostly up to 76.8 µM. The essentials:
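In ME-180 cells bearing an HRE-bla construct, 17 h treatment with DMSO-dissolved compounds at 37C was followed by CCF4-AM loading to quantify reporter induction.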
In the case of `CNC(=O)N(c1ccccc1)c1ccccc1`, the result was inactive.
Still for that read-out and setting: for `CC1(C)C(=O)N(Br)C(=O)N1Cl` the value was “inactive”.
Take `CCCCCCCCSCCO`: the result was inactive.
The same measure, in the same setting: for `CC#N` the value was “inactive”; for `NC(=O)Nc1ccc(Cl)cc1`, “inactive”; for `OC/C(Br)=C(\Br)CO`, “inactive”.
On to `CC1=CC(=O)CC(C)(C)C1(O)/C=C/C(C)=C\C(=O)O` (stereo not drawn), for which the outcome was inactive.
Still for that read-out and setting: as for `CCCOC(=O)c1ccc(N)cc1`, the entry is “inactive”.
Same read-out and setting: for `CCCCC(CC)CNCC(CC)CCCC` (stereo not drawn) the value was “inactive”; for `O=C(CCC1CCN(Cc2ccccc2)CC1)c1ccc2c(c1)NCCCC2`, “inactive”; for `CC(=O)OCC(=O)[C@H]1CC[C@H]2[C@@H]3CCC4=CC(=O)CC[C@]4(C)[C@H]3CC[C@]12C`, “inactive”.
The same measure, in the same setting: as for `COC(=O)c1cc(Cl)ccc1NS(=O)(=O)C(F)(F)F`, the entry is “inactive”.
Consider `CC(=O)CC(c1ccc([N+](=O)[O-])cc1)c1c(O)c2ccccc2oc1=O` (stereo not drawn), for which the result was inactive.
For `CCOC(=O)c1ccccc1OC`, the result was inactive.
On the same count and under the same terms, for `c1cnc2c(n1)CCCC2` the value was “inactive”; for `CO[C@H]1O[C@H](CO)[C@@H](O)[C@H](O)[C@H]1O`, “inactive”.
The same measure, in the same setting: for `O=C(/C=C/c1ccccc1)OCCCc1ccccc1` the value was “inactive”.
As to `C=CCCCCCCCCCCCCCCCC`, the activation was 0.0723% [at 7.01 µM].
Turning to `CCCCC(=O)O[C@]1(C(=O)CO)CC[C@H]2[C@@H]3CCC4=CC(=O)CC[C@]4(C)[C@H]3[C@@H](O)C[C@@]21C`, the result was inactive.
On to `NC(=O)N(O)[C@@H]1C=C[C@H](Oc2cccc(Oc3ccc(F)cc3)c2)C1`, for which the outcome was inactive.
On the same count and under the same terms, for `CC1CC(O)CC(C)(C)C1` (stereo not drawn) the value was “inactive”.
`N#C[C@@H]1C[C@@H]2C[C@@H]2N1C(=O)[C@@H](N)C12CC3CC(CC(O)(C3)C1)C2`: the outcome was inactive.
Same read-out and setting: as for `O=Cc1c(Cl)cccc1Cl`, the entry is “inactive”; as for `CC1(C)O[C@@H]2C[C@H]3[C@@H]4CCC5=CC(=O)C=C[C@]5(C)[C@H]4[C@@H](O)C[C@]3(C)[C@]2(C(=O)CO)O1`, “inactive”.
As to `CCCCCCCCCCCCCCCCBr`, the activation was 0.309% [at 15.8 µM].
With `CCCCCCOC(=O)C(C)C`, the outcome was inactive.
The same measure, in the same setting: for `COC(=O)c1cc(S(N)(=O)=O)ccc1OC` the value was “inactive”; for `C=CC(C)(O)CCCC(C)CCCC(C)CCCC(C)C` (stereo not drawn), “inactive”.
On to `CN1C(=O)CC(C)(c2ccccc2)C1=O` (stereo not drawn), for which the result was inactive.
The same measure, in the same setting: as for `C[C@]12CCC(=O)C=C1C=C[C@@H]1[C@@H]2CC[C@@]2(C)[C@H]1CC[C@@]21CCC(=O)O1`, the entry is “inactive”; as for `Cc1occc1C(=O)Nc1ccc(C(=O)N2CCC(F)(F)/C(=C\C(=O)N3CCC(N4CCCCC4)CC3)c3ccccc32)cc1`, “inactive”.
For the compound `CCCC1C(CC)=CC(CC)=CN1c1ccccc1` (stereo not drawn), the outcome was inactive.
Still for that read-out and setting: for `CC(=O)[C@H]1CC[C@H]2[C@@H]3C[C@H](C)C4=CC(=O)CC[C@]4(C)[C@H]3[C@@H](O)C[C@]12C` the value was “inactive”; for `C=CC(=C)CCCC(C)(C)OC(C)=O`, “inactive”; for `O=S1OCCO1`, “inactive”.
On the same count and under the same terms, as for `C1COCO1`, the entry is “inactive”.
Same read-out and setting: for `CC(=O)Nc1ccccc1C` the value was “inactive”; for `COc1cc2[nH]c(=O)[nH]c(=O)c2cc1OC`, “inactive”; for `N#C/C(=C1/SC[C@@H](c2ccc(Cl)cc2Cl)S1)n1ccnc1`, “inactive”.

A short description of another test: qHTS assay to identify small molecule agonists of H2AX - cell viability counter screen (AID 1224847). Further: top concentration of the series differs between compounds; nearly all actives have a fitted effect of over 30% in size. Conditions: CHO-K1 viability, CellTiter-Glo luminescence, 3 h; series mostly up to 154 µM. The essentials: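 Wild-type CHO-K1 cells (10% FBS medium) were plated overnight at 37C, exposed to compounds at 15 concentrations for 3 hr at 37C (0.76% DMSO final), and viability was read as CellTiter-Glo luminescence after 30 min at room temperature.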
As for `CNC(=O)N(c1ccccc1)c1ccccc1`, the Potency entry was “inactive”.
For `CC1(C)C(=O)N(Br)C(=O)N1Cl`, the Potency entry was “inactive”.
Turning to `CCCCCCCCSCCO`, the Potency result is “inactive”.
Still for that read-out and setting: for `CC#N` the value was “inactive”.
For `NC(=O)Nc1ccc(Cl)cc1`, the Potency entry is “inactive”.
On to `OC/C(Br)=C(\Br)CO`, for which the Potency result is “inactive”.
With `CC1=CC(=O)CC(C)(C)C1(O)/C=C/C(C)=C\C(=O)O` (stereo not drawn), the Potency result is “inactive”.
As for `CCCOC(=O)c1ccc(N)cc1`, the Potency entry is “inactive”.
Turning to `CCCCC(CC)CNCC(CC)CCCC` (stereo not drawn), the Potency entry is “inactive”.
Take `O=C(CCC1CCN(Cc2ccccc2)CC1)c1ccc2c(c1)NCCCC2`: the Potency result was “inactive”.
Take `CC(=O)OCC(=O)[C@H]1CC[C@H]2[C@@H]3CCC4=CC(=O)CC[C@]4(C)[C@H]3CC[C@]12C`: the Potency result was “inactive”.
Still for that read-out and setting: as for `COC(=O)c1cc(Cl)ccc1NS(=O)(=O)C(F)(F)F`, the entry is “inactive”; as for `CC(=O)CC(c1ccc([N+](=O)[O-])cc1)c1c(O)c2ccccc2oc1=O` (stereo not drawn), “inactive”; as for `CCOC(=O)c1ccccc1OC`, “inactive”.
For `c1cnc2c(n1)CCCC2`, the Potency entry is “inactive”.
For `CO[C@H]1O[C@H](CO)[C@@H](O)[C@H](O)[C@H]1O`, the Potency entry is “inactive”.
Regarding `O=C(/C=C/c1ccccc1)OCCCc1ccccc1`, the Potency entry is “inactive”.
For `C=CCCCCCCCCCCCCCCCC`, the activity change, negative = cytotoxicity is 0.307% [at 14 µM].
For the compound `CCCCC(=O)O[C@]1(C(=O)CO)CC[C@H]2[C@@H]3CCC4=CC(=O)CC[C@]4(C)[C@H]3[C@@H](O)C[C@@]21C`, the Potency entry was “inactive”.
Still for that read-out and setting: as for `NC(=O)N(O)[C@@H]1C=C[C@H](Oc2cccc(Oc3ccc(F)cc3)c2)C1`, the entry is “inactive”; as for `CC1CC(O)CC(C)(C)C1` (stereo not drawn), “inactive”; as for `N#C[C@@H]1C[C@@H]2C[C@@H]2N1C(=O)[C@@H](N)C12CC3CC(CC(O)(C3)C1)C2`, “inactive”.
With `O=Cc1c(Cl)cccc1Cl`, the Potency result is “inactive”.
The same measure, in the same setting: for `CC1(C)O[C@@H]2C[C@H]3[C@@H]4CCC5=CC(=O)C=C[C@]5(C)[C@H]4[C@@H](O)C[C@]3(C)[C@]2(C(=O)CO)O1` the value was “inactive”.
On to `CCCCCCCCCCCCCCCCBr`, for which the activity change, negative = cytotoxicity was 2.27% [at 31.6 µM].
As to `CCCCCCOC(=O)C(C)C`, the Potency entry is “inactive”.
Regarding `COC(=O)c1cc(S(N)(=O)=O)ccc1OC`, the Potency entry is “inactive”.
As to `C=CC(C)(O)CCCC(C)CCCC(C)CCCC(C)C` (stereo not drawn), the Potency entry is “inactive”.
The same measure, in the same setting: for `CN1C(=O)CC(C)(c2ccccc2)C1=O` (stereo not drawn) the value was “inactive”.
Same read-out and setting: as for `C[C@]12CCC(=O)C=C1C=C[C@@H]1[C@@H]2CC[C@@]2(C)[C@H]1CC[C@@]21CCC(=O)O1`, the entry is “inactive”; as for `Cc1occc1C(=O)Nc1ccc(C(=O)N2CCC(F)(F)/C(=C\C(=O)N3CCC(N4CCCCC4)CC3)c3ccccc32)cc1`, “inactive”; as for `CCCC1C(CC)=CC(CC)=CN1c1ccccc1` (stereo not drawn), “inactive”.
Still for that read-out and setting: as for `CC(=O)[C@H]1CC[C@H]2[C@@H]3C[C@H](C)C4=CC(=O)CC[C@]4(C)[C@H]3[C@@H](O)C[C@]12C`, the entry is “inactive”; as for `C=CC(=C)CCCC(C)(C)OC(C)=O`, “inactive”.
`O=S1OCCO1`: the Potency entry is “inactive”.
Same read-out and setting: for `C1COCO1` the value was “inactive”; for `CC(=O)Nc1ccccc1C`, “inactive”.
The same measure, in the same setting: for `COc1cc2[nH]c(=O)[nH]c(=O)c2cc1OC` the value was “inactive”.
Turning to `N#C/C(=C1/SC[C@@H](c2ccc(Cl)cc2Cl)S1)n1ccnc1`, the Potency result is “inactive”.
